Calls of active or inactive are those of the source. The calls were made as follows: active = hit-call score of the fitted dose curve at least 0.9, where 1 is the maximum; inactive = score below 0.9.
How the values were obtained:
[1] = read-out: flavin-containing dimethylaniline monooxygenases 3 (FMO3), FMO3 (gene 2328); experiment: LTEA_HepaRG_FMO3: Life Technologies and Expression Analysis (LTEA) Assay for flavin-containing dimethylaniline monooxygenases 3 (FMO3) using HepaRG (AID 2283453); details: mRNA level, 48 h; actives raise or lower the signal
How it was run: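 FMO3 transcript quantified by TaqMan qRT-PCR against three housekeeping genes after 48 h chemical exposure of HepaRG cells. Eight-point half-log series, top 100 uM, 0.5% DMSO vehicle; phenobarbital 1mM induction control; up- or down-regulation fitted.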

[2] = read-out: Cytochrome P450 (CYP1A1), CYP1A1 (gene 1543); experiment: LTEA_HepaRG_CYP1A1: Life Technologies and Expression Analysis (LTEA) Assay for Cytochrome P450 (CYP1A1) using HepaRG (AID 2283454); details: mRNA level, 48 h; actives raise or lower the signal
How it was run: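 Differentiated human HepaRG cells, after 48 h plating, exposed in duplicate for 48 h in serum-free induction medium to 8 half-log concentrations up to 100 uM in 0.5% DMSO. CYP1A1 mRNA by qRT-PCR, normalized to ACTB/GAPDH/POLR2A; bidirectional fit versus DMSO.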

[3] = read-out: CFLAR gene, CFLAR (gene 8837); experiment: LTEA_HepaRG_CFLAR: Life Technologies and Expression Analysis (LTEA) Assay for CFLAR gene using HepaRG (AID 2283455); details: mRNA level, 48 h; actives raise or lower the signal
How it was run: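 Transcript level by qRT-PCR (normalized to ACTB, GAPDH and POLR2A) after 48 h chemical exposure of HepaRG cells, top concentration 100 uM with half-log steps, 0.5% DMSO vehicle, duplicates; fitted bidirectionally against DMSO baseline.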

[4] = read-out: Forkhead box O1 (FOXO1), FOXO1 (gene 2308); experiment: LTEA_HepaRG_FOXO1: Life Technologies and Expression Analysis (LTEA) Assay for Forkhead box O1 (FOXO1) using HepaRG (AID 2283456); details: mRNA level, 48 h; actives raise or lower the signal
How it was run: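 FOXO1 transcript quantified by qRT-PCR after 48 h chemical exposure (top 100 uM, half-log steps, 0.5% DMSO) of HepaRG cells, housekeeping-normalized (ACTB/GAPDH/POLR2A). Changes fitted in both directions relative to vehicle.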

[5] = CEETOX_H295R_TESTO: CeeTox H295R High-throughput Steroidogenesis Assay for Testosterone (TESTO) (AID 2283457); details: actives raise or lower the signal
How it was run: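 H295R adrenal cells, passage ≤10, exposed to chemicals for 48 h. Testosterone in medium measured by MTBE extraction and HPLC-MS/MS against a 7-point standard curve. Bidirectional fit versus DMSO; MTT viability checked in the same wells.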

[6] = read-out: growth arrest and DNA damage 45 (GADD45A), GADD45A (gene 1647); experiment: LTEA_HepaRG_GADD45A: Life Technologies and Expression Analysis (LTEA) Assay for growth arrest and DNA damage 45 (GADD45A) using HepaRG (AID 2283458); details: mRNA level, 48 h; actives raise or lower the signal
How it was run: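 Transcript induction or loss, quantified by TaqMan qRT-PCR against three housekeeping genes, is the read-out. HepaRG cells received chemicals for 48 h across eight half-log concentrations from 100 uM in 0.5% DMSO; gain and loss fitted relative to DMSO.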

[7] = read-out: Forkhead box O3 (FOXO3), FOXO3 (gene 2309); experiment: LTEA_HepaRG_FOXO3: Life Technologies and Expression Analysis (LTEA) Assay for Forkhead box O3 (FOXO3) using HepaRG (AID 2283459); details: mRNA level, 48 h; actives raise or lower the signal
How it was run: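 FOXO3 transcript measured by qRT-PCR (normalized to ACTB, GAPDH, POLR2A) after 48 h exposure of HepaRG cells in serum-free induction medium. Duplicates, eight half-log concentrations up to 100 uM, 0.5% DMSO; gain or loss fitted against DMSO.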

[8] = read-out: ABC Transporter (ABCB1), ABCB1 (gene 5243); experiment: LTEA_HepaRG_ABCB1: Life Technologies and Expression Analysis (LTEA) Assay for ABC Transporter (ABCB1) using HepaRG (AID 2283460); details: mRNA level, 48 h; actives raise or lower the signal
How it was run: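 ABCB1 transcript level measured by TaqMan qRT-PCR against three housekeeping genes after 48 h chemical exposure of differentiated HepaRG cells. Top concentration 100 uM, half-log steps, eight points, 0.5% DMSO vehicle; bidirectional fit relative to DMSO.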

[9] = read-out: growth arrest and DNA damage 45 (GADD45B), GADD45B (gene 4616); experiment: LTEA_HepaRG_GADD45B: Life Technologies and Expression Analysis (LTEA) Assay for growth arrest and DNA damage 45 (GADD45B) using HepaRG (AID 2283461); details: mRNA level, 48 h; actives raise or lower the signal
How it was run: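 Differentiated human HepaRG cells in serum-free induction medium exposed 48 h in duplicate to eight concentrations, top 100 uM, half-log steps, 0.5% DMSO. GADD45B mRNA by TaqMan qRT-PCR, normalized to ACTB, GAPDH, POLR2A; bidirectional fit versus DMSO.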

[10] = read-out: ABC Transporter (ABCC3), ABCC3 (gene 8714); experiment: LTEA_HepaRG_ABCC3: Life Technologies and Expression Analysis (LTEA) Assay for ABC Transporter (ABCC3) using HepaRG (AID 2283462); details: mRNA level, 48 h; actives raise or lower the signal
How it was run: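 Differentiated human HepaRG cells exposed 48 h in serum-free induction medium, 0.5% DMSO vehicle, 8-point half-log series to 100 uM in duplicate. ABCC3 mRNA by qRT-PCR, normalised to ACTB, GAPDH, POLR2A; bidirectional fit vs DMSO.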

[11] = read-out: ABC Transporter (ABCB11), ABCB11 (gene 8647); experiment: LTEA_HepaRG_ABCB11: Life Technologies and Expression Analysis (LTEA) Assay for ABC Transporter (ABCB11) using HepaRG (AID 2283463); details: mRNA level, 48 h; actives raise or lower the signal
How it was run: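 ABCB11 transcript levels quantified by TaqMan qRT-PCR against three housekeeping genes after 48 h chemical exposure of HepaRG cultures. Concentrations up to 100 uM in half-log steps, 0.5% DMSO vehicle; both induction and suppression scored.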

[12] = read-out: ABC Transporter (ABCC2), ABCC2 (gene 1244); experiment: LTEA_HepaRG_ABCC2: Life Technologies and Expression Analysis (LTEA) Assay for ABC Transporter (ABCC2) using HepaRG (AID 2283464); details: mRNA level, 48 h; actives raise or lower the signal
How it was run: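 Differentiated HepaRG cells in serum-free induction medium exposed 48 h to eight half-log concentrations up to 100 uM, 0.5% DMSO, in duplicate. ABCC2 mRNA measured by qRT-PCR (TaqMan, Fluidigm), normalized to ACTB, GAPDH and POLR2A. Fitted in both directions against DMSO.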

[13] = read-out: Broad substrate specificity ATP-binding cassette transporter ABCG2 (Homo sapiens) (UniProt Q9UNQ0); experiment: LTEA_HepaRG_ABCG2: Life Technologies and Expression Analysis (LTEA) Assay for ABC Transporter (ABCG2) using HepaRG (AID 2283465); details: mRNA level, 48 h; actives raise or lower the signal
How it was run: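 ABCG2 transcript was quantified by TaqMan qRT-PCR against three housekeeping genes in HepaRG cells. Cells were treated in duplicate for 48 h across an 8-point half-log series up to 100 uM, with 0.5% DMSO vehicle. Gain or loss versus DMSO was fit.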

[14] = read-out: ATP-citrate lyase (ACLY), ACLY (gene 47); experiment: LTEA_HepaRG_ACLY: Life Technologies and Expression Analysis (LTEA) Assay for ATP-citrate lyase (ACLY) using HepaRG (AID 2283466); details: mRNA level, 48 h; actives raise or lower the signal
How it was run: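 ACLY mRNA quantified by qRT-PCR on Fluidigm arrays against three housekeeping genes, after 48 h chemical treatment of HepaRG cells (top concentration 100 uM, half-log steps, 0.5% DMSO vehicle). Up- or down-regulation fitted relative to DMSO.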

[15] = read-out: Peroxisomal acyl-coenzyme A oxidase 1 (ACOX1) gene, ACOX1 (gene 51); experiment: LTEA_HepaRG_ACOX1: Life Technologies and Expression Analysis (LTEA) Assay for Peroxisomal acyl-coenzyme A oxidase 1 (ACOX1) gene using HepaRG (AID 2283467); details: mRNA level, 48 h; actives raise or lower the signal
How it was run: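 ACOX1 transcript levels were quantified by TaqMan qRT-PCR against three housekeeping genes after 48 h chemical exposure of differentiated human HepaRG cells. Exposure used eight half-log steps topping at 100 uM, 0.5% DMSO vehicle, in duplicate. Bidirectional curve fits were made relative to DMSO.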

[16] = read-out: Alkaline Phosphatase, Placental (ALPP) gene, ALPP (gene 250); experiment: LTEA_HepaRG_ALPP: Life Technologies and Expression Analysis (LTEA) Assay for Alkaline Phosphatase, Placental (ALPP) gene using HepaRG (AID 2283468); details: mRNA level, 48 h; actives raise or lower the signal
How it was run: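 HepaRG cells plated 48 h, then exposed in duplicate for 48 h in serum-free induction medium to 8-point half-log series from 100 uM in 0.5% DMSO. ALPP mRNA by TaqMan qRT-PCR, normalized to ACTB/GAPDH/POLR2A; bidirectional fit versus DMSO.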

[17] = read-out: Bcl-2 (BAD) gene, BAD (gene 572); experiment: LTEA_HepaRG_BAD: Life Technologies and Expression Analysis (LTEA) Assay for Bcl-2 (BAD) gene using HepaRG (AID 2283469); details: mRNA level, 48 h; actives raise or lower the signal
How it was run: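 Read-out: qRT-PCR of BAD mRNA, normalized to three housekeeping genes. Human HepaRG cultures got 48 h chemical exposure in 0.5% DMSO, duplicate eight-point half-log series topping at 100 uM. Gain or loss of signal fitted versus DMSO vehicle.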

[18] = read-out: Bcl-2 (BAX) gene, BAX (gene 581); experiment: LTEA_HepaRG_BAX: Life Technologies and Expression Analysis (LTEA) Assay for Bcl-2 (BAX) gene using HepaRG (AID 2283470); details: mRNA level, 48 h; actives raise or lower the signal
How it was run: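 Cells were thawed, plated for 48 h, moved to serum-free induction medium and dosed for 48 h (highest concentration 100 uM, half-log steps, 0.5% DMSO). Total RNA was then analysed for BAX expression by qRT-PCR.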

[19] = read-out: adenosine kinase (ADK) gene, ADK (gene 132); experiment: LTEA_HepaRG_ADK: Life Technologies and Expression Analysis (LTEA) Assay for adenosine kinase (ADK) gene using HepaRG (AID 2283471); details: mRNA level, 48 h; actives raise or lower the signal
How it was run: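 Read-out is ADK transcript level measured by qRT-PCR and normalised to three housekeeping genes. Cells are human HepaRG, dosed for 48 h at up to 100 uM in 0.5% DMSO. Gain or loss of signal is fitted against DMSO controls.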

[20] = read-out: Alpha-fetoprotein (AFP) gene, AFP (gene 174); experiment: LTEA_HepaRG_AFP: Life Technologies and Expression Analysis (LTEA) Assay for Alpha-fetoprotein (AFP) gene using HepaRG (AID 2283472); details: mRNA level, 48 h; actives raise or lower the signal
How it was run: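 Chemicals were tested on differentiated HepaRG cells for 48 hours at eight concentrations up to 100 uM, with 0.5% DMSO as vehicle. AFP expression was then quantified by qRT-PCR and analyzed for gain or loss relative to DMSO.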

Measured: AC50

Sequence of Broad substrate specificity ATP-binding cassette transporter ABCG2 (Homo sapiens) (Q9UNQ0 whole entry, looked up): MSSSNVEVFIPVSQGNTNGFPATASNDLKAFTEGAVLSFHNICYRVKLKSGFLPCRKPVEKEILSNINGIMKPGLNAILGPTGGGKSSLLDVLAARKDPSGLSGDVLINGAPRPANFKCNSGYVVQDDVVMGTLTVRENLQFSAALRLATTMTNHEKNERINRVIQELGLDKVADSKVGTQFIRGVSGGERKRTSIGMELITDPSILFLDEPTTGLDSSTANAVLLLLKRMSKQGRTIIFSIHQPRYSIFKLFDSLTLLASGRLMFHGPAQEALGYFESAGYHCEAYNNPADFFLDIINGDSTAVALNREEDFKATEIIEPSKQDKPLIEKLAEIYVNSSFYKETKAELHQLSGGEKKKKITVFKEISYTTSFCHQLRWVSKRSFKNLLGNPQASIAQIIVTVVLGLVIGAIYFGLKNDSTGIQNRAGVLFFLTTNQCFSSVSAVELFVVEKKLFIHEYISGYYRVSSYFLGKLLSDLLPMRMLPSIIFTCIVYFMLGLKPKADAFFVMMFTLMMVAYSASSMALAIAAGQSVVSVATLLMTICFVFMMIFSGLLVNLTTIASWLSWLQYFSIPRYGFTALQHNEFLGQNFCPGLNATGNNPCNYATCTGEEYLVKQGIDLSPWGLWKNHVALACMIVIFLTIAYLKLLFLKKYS

CCC(C)(C)C(=O)OC1=C(c2ccc(Cl)cc2Cl)C(=O)OC12CCCCC2
active: [1] 66.4 µM | [2] 50 µM | [11] 20.7 µM
inactive: all other assays above

CCCN(CCC)c1c([N+](=O)[O-])cc(C(F)(F)F)cc1[N+](=O)[O-]
active: [2] 50 µM
inactive: all other assays above
